# Test results as given in article PMC5540273 (PLoS ONE, 2017).
# System: SRC
# Conditions: concentration: 1 μM, replicates: in singlicate; n = 1
# 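Note: KINOMEscan kinase panel screen.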
row,SMILES,%Inh [%]
1,CN(c1ccc(NC(=O)Nc2cc(C(F)(F)F)ccc2F)cc1)c1ccnc(Nc2ccc(S(N)(=O)=O)cc2)n1 [GW809893],99.7
2,Nc1ncnc2c1nc(-c1ccccc1)n2-c1ccccc1 [SKF-97293],10
3,CN1CCN(CCCNc2nccc(-c3c(-c4ccc(F)cc4)nn4cc(C(F)(F)F)ccc34)n2)CC1 [GW621581],14
4,O=C(Nc1cccc(-c2nn3ccccc3c2-c2ccnc(Nc3cccc(C(F)(F)F)c3)n2)c1)c1c(F)cccc1F [GSK292658],15
5,COc1cc(Nc2nccc(N3CCC(NC(=O)Nc4cccc(C(C)=O)c4)C3)n2)cc(OC)c1OC (stereo not shown) [GSK1379753],10
6,Cl.Cl.NCC(C(=O)Nc1cc(Br)c(-c2ccnc3[nH]ccc23)s1)c1ccccc1 (stereo not shown) [GSK1269851],0
7,COc1ccc(Nc2nccc(NCCNC(=O)c3cc4ccccc4s3)n2)cc1 [GSK1379896],9
8,Cc1ccc(F)c(C(=O)Nc2cccc(-c3nn4ccccc4c3-c3ccnc(Nc4cccc(F)c4)n3)c2)c1F [GSK361061],25
9,Cl.Cl.NCC(NC(=O)c1cc(-c2ccccc2)c(-c2ccnc3[nH]ccc23)s1)c1ccccc1 (stereo not shown) [GSK1321561],69
10,Cc1cccc(Nc2nc(N[C@H]3CCNC3)ncc2C(N)=O)c1.Cl [GSK2197149],85
11,COc1cccc(C2=C(Nc3ccc(Cl)c(C(=O)O)c3)C(=O)NC2=O)c1 [SB-390769],0
12,O=C(Nc1cccc(-c2nn3ccccc3c2-c2ccnc(Nc3cccc(F)c3)n2)c1)c1c(F)ccc(F)c1Cl [GSK357952],45
13,COc1cccc(NC(=O)NC2CCN(c3ccnc(Nc4cc(OC)c(OC)c(OC)c4)n3)C2)c1 (stereo not shown) [GSK1379763],10
14,O=c1[nH]cc(-c2ccc(N3CCOCC3)cc2)c2sc(-c3cn[nH]c3)cc12 [GSK2276055],0
15,CC(C)(C)c1ccc2nccc(Nc3cccc(O)c3)c2c1 [GW856795],96.7
16,COc1ccc(Nc2nccc(N3CCC(NC(=O)Nc4cccc(OC)c4)C3)n2)cc1 (stereo not shown) [GSK1379742],5

row,SMILES,%Inh [%]
1,CCS(=O)(=O)c1ccc(OC)c(Nc2nccc(-c3c(-c4cccc(NC(=O)c5c(F)cccc5F)c4)nn4ncccc34)n2)c1 [GSK326180],0
2,CC(C)c1nc(-c2cccc(NS(=O)(=O)c3c(F)cccc3F)c2F)c(-c2ccnc(Nc3ccc(N4CCOCC4)nc3)n2)s1 [GSK2008607],100
3,Fc1ccc(-c2ncn(C3CCNCC3)c2-c2ccnc(Oc3ccc(-c4ccccc4)cc3)n2)cc1 [SB-245391],11
4,O=C(Nc1n[nH]c2cc(-c3ccoc3)ccc12)C1CC1 [SB-738481],0
5,Nc1ncc(-c2cccnc2)c2scc(-c3ccc4c(c3)CCN4C(=O)Cc3ccccc3)c12 [GSK683281],37
6,Nc1ncc(-c2ccc3nccc(-c4ccncc4)c3c2)cc1S(=O)(=O)N1CCOCC1 [GSK1627798],0
7,C[C@@H]1CC[C@@H](C(=O)Nc2ccccc2)CN1c1cc(-c2ccc3c(N)n[nH]c3c2)nc(N)n1 [GSK2286062],0
8,Cn1cc(-c2ccc3c(c2)CCN3C(=O)Cc2cccc(F)c2)c2c(N)ncnc21 [GSK2603358],4
9,Cc1ccc(C(=O)N2CC[C@@H](O)C2)cc1-n1c(C)cc(OCc2ccc(F)cc2F)c(Br)c1=O,97.7
10,CN1CCN(Cc2cccc(-c3ccc4c(Nc5ccc(Oc6ccccc6)cc5)ccnc4c3)c2)CC1 [GW578342],34
11,CN(C)S(=O)(=O)c1cc(-c2ccc3nccc(-c4cccc(S(N)(=O)=O)c4)c3c2)cnc1N [GSK1669921],0
12,COc1cc(Nc2nccc(-c3c(-c4cccc(NC(=O)c5c(F)cccc5F)c4)nn4ncccc34)n2)cc(OC)c1OC [GSK327238],99.9
13,COCCOCCOc1cc2ncc3c4ccc(C#N)cc4[nH]c3c2cc1OC,14
14,Cc1ccc(C(=O)Nc2ccc(Nc3ccnc4cc(-c5nccs5)ccc34)cc2O)cc1.Cl [GW494702],60
15,CC(=O)N1CCN(c2ccc(Nc3nccc(-c4sc(C(C)C)nc4-c4cccc(NS(=O)(=O)c5cccc(Cl)c5)c4)n3)cn2)CC1 [GSK1660437],85
